# Data from PubChem BioAssay.
# Calls of active or inactive are those of the source.
# Assays:
# [1] = small molecules captured by biotinylated probe aFSTL3 – biochemical, small-molecule microarray, fluorescence 635/667, stem cell growth factor project, primary screen (AID 1064); conditions: higher = more signal;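 further: measures binding of the biotinylated anti-FSTL3 antibody to printed compounds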
# [2] = binders from COS7 lysate, DM2A8 probe, primary screen, torsin A project, cell lysate, small-molecule microarray, fluorescence 635/667 (AID 1065); conditions: higher = more signal, COS7 lysate expressing mutant human TOR1A
# [3] = small molecules captured by biotinylated probe aFGF2 – biochemical, small-molecule microarray, fluorescence 635/667, stem cell growth factor project, primary screen (AID 1067); conditions: higher = more signal;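 further: measures binding of biotinylated aFGF2 protein to printed compounds on slides; z-score merges feature fluorescence and signal-to-noise across triplicate slides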
# [4] = small molecules captured by biotinylated probe aFGF10 – biochemical, small-molecule microarray, fluorescence 635/667, stem cell growth factor project, primary screen (AID 1071); conditions: higher = more signal;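 further: score merges 667 nm spot intensity and signal to noise from triplicate slides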
# [5] = target: Neurogenic locus notch homolog protein 2 (Homo sapiens) (UniProt Q04721); assay: small molecules binding Notch2 protein – biochemical, small-molecule microarray, 635 nm fluorescence, stem cell growth factors, primary screen (AID 1073); conditions: higher = more signal
# [6] = target: Pro-neuregulin-1, membrane-bound isoform (Homo sapiens) (UniProt Q02297); assay: small molecules binding neuregulin-1 protein – biochemical, small-molecule microarray, fluorescence 635/667, psychiatric disease protein project, primary screen (AID 1075); conditions: NRG1 binding, 635 nm fluorescence, higher = more signal;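 further: score combines 667 nm spot fluorescence with signal to noise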
# Chain of Pro-neuregulin-1, membrane-bound isoform (Homo sapiens) (Q02297 whole entry, looked up, the tested form may be a part, canonical isoform): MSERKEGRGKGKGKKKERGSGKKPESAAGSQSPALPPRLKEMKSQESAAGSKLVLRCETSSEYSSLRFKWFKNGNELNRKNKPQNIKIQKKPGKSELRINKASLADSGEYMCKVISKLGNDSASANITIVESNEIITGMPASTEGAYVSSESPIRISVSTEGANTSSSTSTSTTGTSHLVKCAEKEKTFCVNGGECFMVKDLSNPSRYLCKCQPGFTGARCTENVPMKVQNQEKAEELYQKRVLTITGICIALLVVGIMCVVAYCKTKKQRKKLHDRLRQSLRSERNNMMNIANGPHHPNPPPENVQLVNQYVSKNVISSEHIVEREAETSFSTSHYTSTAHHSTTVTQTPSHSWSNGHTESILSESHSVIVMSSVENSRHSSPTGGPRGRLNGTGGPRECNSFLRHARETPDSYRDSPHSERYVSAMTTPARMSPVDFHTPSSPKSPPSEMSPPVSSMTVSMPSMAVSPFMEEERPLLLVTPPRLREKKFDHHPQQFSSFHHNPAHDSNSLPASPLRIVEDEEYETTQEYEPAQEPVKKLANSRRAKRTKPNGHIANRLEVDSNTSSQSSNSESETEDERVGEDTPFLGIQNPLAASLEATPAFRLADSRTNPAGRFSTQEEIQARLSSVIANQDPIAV
# [7] = system: Neuregulin-1 EGF-like domain; assay: small molecules binding NRG1 EGF domain – biochemical, small-molecule microarray, 635 nm fluorescence, primary screen (AID 1081); conditions: higher = more signal;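 further: binding of the protein to compounds printed on small-molecule microarray slides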
# [8] = FRG1 expression reporter modulators in myotubes – cell-based, C2C12 myotubes, firefly/Renilla luciferase, luminescence, FRG1 inhibition for FSHD, primary screen (AID 1084); conditions: FRG1 promoter luciferase, higher = more signal, called active from +8 up or from −8 down
# [9] = small molecules captured by biotinylated probe aFST – biochemical, small-molecule microarray, fluorescence 635/667, stem cell growth factor project, primary screen (AID 1086); conditions: higher = more signal;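 further: score merges 667 nm fluorescence with signal-to-noise of each printed compound spot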
# [10] = binders of probe aHhip on microarray, primary screen, stem cell growth factor project, biochemical, small-molecule microarray, fluorescence 635/667 (AID 1087); conditions: higher = more signal;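 further: score merges spot fluorescence at 667nm with spot signal to noise ratio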
# [11] = system: PRMT1 (protein arginine N-methyltransferase 1); assay: small molecules binding arginine methyltransferase PRMT1 – biochemical, small-molecule microarray, 635 nm fluorescence, primary screen (AID 1088); conditions: higher = more signal;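 further: binding of Prmt1 protein to compounds spotted on small-molecule microarray slides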
# [12] = growth effects on S. cerevisiae YJM789 – YJM789 clinical isolate, OD600, 24 h, basal, primary screen (AID 1089); conditions: higher = more signal, called active from +8 up or from −8 down;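 further: growth of clinical yeast isolate S. cerevisiae YJM 789 seeded 1000 cells per well; test concentration not given here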
# [13] = S. pombe growth modifiers, basal conditions – strain 972, OD600, 24 h, no modulator, primary screen (AID 1090);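 further: basal condition with compound alone and no growth modifier present; test concentration not given here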; conditions: S. pombe 972 growth, higher = more signal, called active from +8 up or from −8 down
# [14] = budding yeast growth modifiers under rapamycin – strain BY4716, OD600, 96 h, primary screen (AID 1091); further: test concentration not given here; conditions: S. cerevisiae BY4716 + rapamycin, higher = more signal, called active from +8 up or from −8 down
# [15] = target: Torsin-1A-interacting protein 2 (Homo sapiens) (UniProt Q8NFQ8); assay: small molecules binding lysate-expressed LULL1 – cell lysate, human LULL1 lysate, 635/667 nm fluorescence, primary screen (AID 1092); conditions: small-molecule microarray, hLULL1 lysate binding, 635 nm fluorescence; higher = more signal;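 further: probe is lysate of COS7 cells overexpressing human LULL1; score merges per-feature 667 nm fluorescence with signal-to-noise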
# Chain of Torsin-1A-interacting protein 2 (Homo sapiens) (Q8NFQ8 whole entry, looked up): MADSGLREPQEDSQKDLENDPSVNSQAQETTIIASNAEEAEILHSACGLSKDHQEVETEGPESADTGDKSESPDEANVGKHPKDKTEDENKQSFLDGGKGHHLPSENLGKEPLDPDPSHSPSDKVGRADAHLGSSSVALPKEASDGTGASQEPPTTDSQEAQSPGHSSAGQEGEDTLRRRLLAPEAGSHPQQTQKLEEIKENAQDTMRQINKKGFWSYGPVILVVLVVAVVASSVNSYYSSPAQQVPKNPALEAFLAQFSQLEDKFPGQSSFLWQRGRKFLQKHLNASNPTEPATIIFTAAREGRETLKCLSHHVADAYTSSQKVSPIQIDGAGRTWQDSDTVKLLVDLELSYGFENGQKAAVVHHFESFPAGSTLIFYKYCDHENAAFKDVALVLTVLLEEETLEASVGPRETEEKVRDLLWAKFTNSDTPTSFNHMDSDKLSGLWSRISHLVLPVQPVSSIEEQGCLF
# [16] = optical density change of DRC41 E. coli – strain DRC41, OD650, 24 h, E. coli filamentation project, primary screen (AID 1093);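 further: MC1000 strain lacking acrAB efflux and sulA so SOS filamentation is blocked; test concentration not given here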; conditions: E. coli DRC41 growth, higher = more signal, called active from +8 up or from −8 down
# [17] = probe aLefty2 binding to arrayed compounds – biochemical, biotinylated probe, 635/667 nm fluorescence, primary screen (AID 1094); conditions: small-molecule microarray, higher = more signal;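 further: score merges spot fluorescence near 667 nm with spot signal-to-noise ratio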
# [18] = system: Noggin (protein binding on small-molecule microarray); assay: small molecules binding Noggin protein – biochemical, 635/667 nm fluorescence, primary screen (AID 1095); conditions: 635 nm fluorescence, higher = more signal;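 further: score merges 667 nm feature fluorescence with signal to noise over triplicate slides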
# [19] = target: Neurogenic locus notch homolog protein 3 (Homo sapiens) (UniProt Q9UM47); assay: small molecules binding NOTCH3 protein – biochemical, 635/667 nm fluorescence, primary screen (AID 1096); conditions: small-molecule microarray, 635 nm fluorescence, higher = more signal
# Chain of Neurogenic locus notch homolog protein 3 (Homo sapiens) (Q9UM47 whole entry, looked up): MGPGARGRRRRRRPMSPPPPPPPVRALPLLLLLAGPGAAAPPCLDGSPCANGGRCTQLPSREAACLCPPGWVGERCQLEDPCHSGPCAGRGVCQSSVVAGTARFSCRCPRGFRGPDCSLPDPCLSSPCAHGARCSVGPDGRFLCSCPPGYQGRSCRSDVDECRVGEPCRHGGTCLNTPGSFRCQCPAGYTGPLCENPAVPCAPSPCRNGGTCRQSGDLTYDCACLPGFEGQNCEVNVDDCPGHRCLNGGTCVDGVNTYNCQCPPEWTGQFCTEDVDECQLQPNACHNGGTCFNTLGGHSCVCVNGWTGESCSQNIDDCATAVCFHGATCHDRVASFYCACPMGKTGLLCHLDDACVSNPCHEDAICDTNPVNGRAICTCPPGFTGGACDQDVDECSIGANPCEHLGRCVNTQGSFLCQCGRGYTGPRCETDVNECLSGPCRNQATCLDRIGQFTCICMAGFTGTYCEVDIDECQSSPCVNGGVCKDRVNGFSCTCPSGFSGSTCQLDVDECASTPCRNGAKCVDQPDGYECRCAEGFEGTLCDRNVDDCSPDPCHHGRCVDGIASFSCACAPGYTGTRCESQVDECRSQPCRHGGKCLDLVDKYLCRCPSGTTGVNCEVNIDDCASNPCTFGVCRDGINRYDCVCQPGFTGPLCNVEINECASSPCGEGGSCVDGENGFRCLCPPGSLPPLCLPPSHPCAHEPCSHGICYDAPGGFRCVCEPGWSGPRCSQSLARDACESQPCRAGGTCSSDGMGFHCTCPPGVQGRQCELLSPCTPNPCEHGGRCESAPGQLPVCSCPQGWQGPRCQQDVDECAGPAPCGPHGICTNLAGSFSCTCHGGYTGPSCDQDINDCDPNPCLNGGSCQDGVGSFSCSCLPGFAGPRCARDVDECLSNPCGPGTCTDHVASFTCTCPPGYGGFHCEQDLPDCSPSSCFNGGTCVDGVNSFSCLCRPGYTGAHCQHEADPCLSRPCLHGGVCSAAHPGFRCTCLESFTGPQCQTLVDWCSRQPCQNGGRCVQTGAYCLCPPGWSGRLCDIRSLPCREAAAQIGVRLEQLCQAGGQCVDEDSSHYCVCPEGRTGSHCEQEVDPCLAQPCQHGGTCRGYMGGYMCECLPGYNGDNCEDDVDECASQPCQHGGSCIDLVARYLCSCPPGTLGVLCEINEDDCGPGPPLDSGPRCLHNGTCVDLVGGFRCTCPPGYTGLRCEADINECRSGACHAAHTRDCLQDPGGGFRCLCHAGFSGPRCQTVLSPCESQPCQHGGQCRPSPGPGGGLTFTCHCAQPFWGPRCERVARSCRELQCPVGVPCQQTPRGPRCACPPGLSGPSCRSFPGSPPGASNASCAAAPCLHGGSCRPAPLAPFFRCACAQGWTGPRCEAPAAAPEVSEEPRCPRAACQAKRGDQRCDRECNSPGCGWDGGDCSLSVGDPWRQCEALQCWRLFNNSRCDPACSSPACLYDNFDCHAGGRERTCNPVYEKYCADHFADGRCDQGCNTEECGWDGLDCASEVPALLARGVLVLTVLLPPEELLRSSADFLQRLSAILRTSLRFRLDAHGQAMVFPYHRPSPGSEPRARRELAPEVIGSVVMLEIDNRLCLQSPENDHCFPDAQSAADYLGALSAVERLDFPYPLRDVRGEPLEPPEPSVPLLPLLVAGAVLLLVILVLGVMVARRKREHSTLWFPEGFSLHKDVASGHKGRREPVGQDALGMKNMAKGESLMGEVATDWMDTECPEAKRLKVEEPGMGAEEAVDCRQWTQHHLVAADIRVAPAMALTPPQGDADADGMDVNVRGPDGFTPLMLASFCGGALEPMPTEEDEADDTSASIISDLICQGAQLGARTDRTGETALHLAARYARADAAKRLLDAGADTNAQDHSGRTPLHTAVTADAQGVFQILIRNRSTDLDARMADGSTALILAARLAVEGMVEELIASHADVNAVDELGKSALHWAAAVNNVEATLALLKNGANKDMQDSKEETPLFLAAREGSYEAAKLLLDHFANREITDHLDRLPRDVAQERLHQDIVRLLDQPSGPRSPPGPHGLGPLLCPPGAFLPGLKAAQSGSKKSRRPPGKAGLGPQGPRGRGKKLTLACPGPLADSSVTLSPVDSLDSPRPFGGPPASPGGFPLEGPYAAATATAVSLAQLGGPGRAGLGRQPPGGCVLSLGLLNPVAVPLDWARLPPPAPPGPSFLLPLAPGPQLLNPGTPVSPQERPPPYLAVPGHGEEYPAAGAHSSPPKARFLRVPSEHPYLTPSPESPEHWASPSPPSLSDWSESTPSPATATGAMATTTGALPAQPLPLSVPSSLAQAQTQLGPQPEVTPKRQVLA
# [20] = probe aEGFR binding to arrayed compounds – biochemical, biotinylated probe, 635/667 nm fluorescence, primary screen (AID 1097); conditions: small-molecule microarray, higher = more signal;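 further: probe is a biotinylated anti-EGFR antibody binding compounds printed on slides; score combines fluorescence near 667 nm and signal to noise of each spot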
SMILES,composite z-score [1],composite z-score [2],composite z-score [3],composite z-score [4],composite z-score [5],composite z-score [6],composite z-score [7],z-score [8],composite z-score [9],composite z-score [10],composite z-score [11],z-score [12],z-score [13],z-score [14],composite z-score [15],z-score [16],composite z-score [17],composite z-score [18],composite z-score [19],composite z-score [20]
CC1C=C(CCCO)C=C(C(=O)OCCS(C)(=O)=O)C(C(=O)OCCS(C)(=O)=O)=CN1Cc1cccc(OC(F)(F)F)c1 (stereo not given),-0.228,0.21,-0.0379,0.203,0.707,2.08,1.14,0.416 (inactive),0.106,-0.0645,0.482,-1.27 (inactive),-2.49 (inactive),-0.0014 (inactive),3.11,-0.436 (inactive),0.0057,0.0266,0.379,-0.0418
Cc1ccccc1C(O)C1C=CC2C(=O)N(Cc3ccccc3)C(=O)C2N1n1cnnc1 (stereo not given),-0.281,0.34,-0.0085,0.304,1.02,1.03,0.92,0.253 (inactive),0.475,0.0053,0.601,-1.26 (inactive),0.658 (inactive),-0.796 (inactive),2.38,-0.0518 (inactive),0.0873,0.162,1.05,0.045
COc1ccc([Si](C)(C)[C@@H]2[C@@H](CC(=O)N(CCO)Cc3ccccc3)O[C@]3(C(=O)N(Cc4ccc(N5CCOC5=O)cc4)c4ccccc43)[C@H]2C)cc1,0.149,0.181,-0.093,0.222,0.294,0.567,1.1,-0.153 (inactive),0.389,0.113,1.44,-0.677 (inactive),0.303 (inactive),2.92 (inactive),2.13,-0.249 (inactive),-0.0887,0.806,0.643,-0.0343
COCCOC(=O)N1C(=O)[C@@]2(c3cc(C#CCNC(N)=O)ccc31)[C@H](C(=O)N1CCCCCCC1)[C@H]1C(=O)O[C@H](c3ccccc3)[C@H](c3ccccc3)N1[C@@H]2c1ccc(OCCO)cc1,1.03,0.303,-0.0024,0.578,0.754,0.446,0.0222,-0.557 (inactive),0.7,0.443,0.543,0.872 (inactive),0.642 (inactive),3.24 (inactive),0.808,-0.299 (inactive),0.239,0.616,1.07,0.0126
[N-]=[N+]=NCc1ccccc1C[C@]1(C(=O)NCCN2CCOCC2)COC(c2ccc(OCCCO)cc2)=N1,0.186,1.25,-0.0647,0.121,0.973,1.02,1.2,-2.23 (inactive),0.817,-0.0645,1.55,-1.52 (inactive),-2.24 (inactive),-1.66 (inactive),3.08,1.46 (inactive),0.0004,0.516,0.486,-0.0351
